According to PubChem BioAssay (NCATS):
Inconclusive results are not listed. Active and inactive are the calls of the source. Calls come from the whole dose curve; as a rule, active = well fitted cell-killing curve with a large enough effect; inconclusive = small, poorly fitted or top-dose-only effect, or effect the other way; inactive = flat fitted curve, though single readings scatter.

Key:
Assay in all cases: Primary qHTS to identify gynecologic anti-cancer compounds using libraries of approved drugs and bioactive compounds (AID 1345084); note: nearly all actives have a fitted effect of over 55% in size
Conditions in all cases: Gynecologic cancer cell panel viability, ATPlite luminescence, 48 h; series mostly up to 57.5 µM
OV90 = tested on: OV90
Outline: (§1)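 Cells, 1,000 per well, were allowed to settle for 16 h at 37 C before compound addition. Five concentrations were tested for 48 h, and viability was read by ATPlite luminescence after 15 min at room temperature.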

PA-1 = tested on: PA-1
Outline: as §1

SKOV3 = tested on: SKOV3
Outline: as §1

Tov-21-G = tested on: Tov-21-G
Outline: as §1

Tov112D = tested on: Tov112D
Outline: as §1
% is set by controls: 0 for no effect and ±100 for the full control effect.

CC1(C)CC[C@]2(C(=O)O[C@@H]3O[C@H](CO)[C@@H](O)[C@H](O)[C@H]3O)CC[C@]3(C)C(=CCC4[C@@]5(C)CC[C@H](OC6OC(C(=O)O)C(OC7OC(CO)C(O)C(O)C7O)C(O)C6O)C(C)(C)C5CC[C@]43C)C2C1 (stereo not given in full)
inactive: activity change, negative = cytotoxicity (OV90) 8.01% [at 11.6 µM] | activity change, negative = cytotoxicity (PA-1) 3.63% [at 11.6 µM] | activity change, negative = cytotoxicity (SKOV3) 0% [at 11.6 µM] | activity change, negative = cytotoxicity (Tov-21-G) 2.32% [at 11.6 µM] | activity change, negative = cytotoxicity (Tov112D) 1.83% [at 11.6 µM]

O=C1C(Cl)=C(N2CCOCC2)C(=O)N1c1ccc(Cl)c(Cl)c1
inactive: Potency (OV90) | Potency (PA-1) | Potency (SKOV3) | Potency (Tov-21-G) | Potency (Tov112D)

COC(=O)C1C(O)CCC2CN3CCc4c([nH]c5ccccc45)C3CC21 (stereo not given)
inactive: Potency (OV90) | Potency (PA-1) | Potency (SKOV3) | Potency (Tov-21-G) | Potency (Tov112D)

COc1cc(C)c(C(=O)NC2C(C)OC(OC3CCC(C)C4C3C=C(C)C3/C(C)=C\CC/C(C)=C/C5(C)C=C(C(=O)O)C(C)CC56OC(=O)/C(=C(\O)C34C)C6=O)C(O)C2(C)O)c(O)c1 (stereo not given)
inactive: activity change, negative = cytotoxicity (OV90) 6.29% [at 11.6 µM] | activity change, negative = cytotoxicity (PA-1) -2.04% [at 11.6 µM] | activity change, negative = cytotoxicity (SKOV3) -10.1% [at 11.6 µM] | activity change, negative = cytotoxicity (Tov-21-G) 4.24% [at 11.6 µM] | activity change, negative = cytotoxicity (Tov112D) 8.49% [at 11.6 µM]

COc1cccc(C)c1C(=O)O[C@@H]1C[C@H](O[C@H]2[C@H](O)C[C@H](O[C@@H]3CCC[C@H]4[C@H]3C=C[C@@H]3CCCC/C=C/[C@H]5C=C(C(=O)O)[C@@H](C)C[C@@]56OC(=O)C(=C6O)OC(=O)[C@@]34C)O[C@@H]2C)O[C@H](C)[C@H]1O
inactive: activity change, negative = cytotoxicity (OV90) 2.5% [at 11.6 µM] | activity change, negative = cytotoxicity (PA-1) 9.36% [at 11.6 µM] | activity change, negative = cytotoxicity (SKOV3) 18.8% [at 11.6 µM] | activity change, negative = cytotoxicity (Tov-21-G) 11.1% [at 11.6 µM] | activity change, negative = cytotoxicity (Tov112D) -1.83% [at 11.6 µM]
